Glioma ERSR ind – qHTS for Inducers of the Endoplasmic Reticulum Stress Response (ERSR) in Human Glioma: qHTS | actives 0.02% (n = 420,000) | U87-MG GRP78 promoter luciferase reporter, 16 h | Potency, µM, usual class: activators; also: series mostly up to about 76 µM; nearly all actives have a fitted effect of over 35% in size
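Stably transfected U87-MG human glioma cells carrying a GRP78-based luminescent sensor were seeded at 1000 cells/well, pin-dosed with compounds and incubated 16 h. Luciferase reagent was then added, and end-point luminescence was read after 10 min at room temperature.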
Nrf2 ARE act – qHTS of Nrf2 Activators | Potency, µM (highest dose often 46.1 µM), most hits filed as activators | AREc32 ARE-luciferase reporter (MCF7-derived line), luminescence, 24 h | actives 0.31% (n = 410,000); also: nearly all actives have a fitted effect of over 65% in size
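Steps: seed AREc32_Fluc cells (1000/well, 5% FBS OPTI-MEM); incubate overnight at 37 deg C; add 23 nL compound; incubate 24 hr; add Steady-Glo; hold 30 min RT; read luminescence.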
D3 antag – qHTS of D3 Dopamine Receptor Antagonist: qHTS; max response, negative = inhibition, %; D(3) dopamine receptor (Homo sapiens), P35462; actives 2.5% (n = 360,000); D3R cells, DiscoveRx beta-arrestin luminescence, antagonist mode; hits give low values; in the data active = max response below about -50%; inconclusive = no clear call, values can overlap the other calls
Target sequence (P35462 whole entry, looked up): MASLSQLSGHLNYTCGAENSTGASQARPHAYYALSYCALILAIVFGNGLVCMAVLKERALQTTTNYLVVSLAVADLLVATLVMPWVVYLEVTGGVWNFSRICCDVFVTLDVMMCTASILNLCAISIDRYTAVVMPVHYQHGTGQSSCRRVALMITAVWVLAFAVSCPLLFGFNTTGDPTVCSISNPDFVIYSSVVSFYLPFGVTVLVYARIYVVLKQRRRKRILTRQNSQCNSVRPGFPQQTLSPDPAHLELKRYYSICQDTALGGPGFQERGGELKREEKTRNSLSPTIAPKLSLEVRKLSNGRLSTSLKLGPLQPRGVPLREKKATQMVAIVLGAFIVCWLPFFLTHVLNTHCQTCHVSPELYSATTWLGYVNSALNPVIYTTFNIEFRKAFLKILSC
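Cells plated overnight at 1500 cells/well, then exposed to library compounds with dopamine controls for 90 minutes at 37 degrees C. DiscoveRx reagent added for 30–60 minutes at room temperature; luminescence read, quantitative HTS format.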
D3 ag – qHTS of D3 Dopamine Receptor Agonist: qHTS; AID 652048, 2013; D(3) dopamine receptor (Homo sapiens), P35462; D3R DiscoveRx beta-arrestin cells, luminescence, 90 min; max activation, %; actives 0.58% (n = 410,000); in the data active = max activation above about 30%
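Cells at 1500/well, incubated overnight, then treated with pinned compounds (dopamine as control) for 90 min at 37 degrees C. DiscoveRx reagent added for 30 - 60 minutes at room temperature; luminescence read.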
Each line names hits and unclear results; the compound was inactive in the other large screens; ! = not active in a repeat. Only some compounds are listed: those with a hit (about 3% of all), similar ones and a draw of the others. Unless noted, calls follow the shape of the dose curve; as a rule, active = well fitted curve in the direction sought with a large enough effect; inconclusive = small, poorly fitted or top-dose-only effect, or another doubt; inactive = no such curve, though single readings can be large; an effect the other way counts as inactive or inconclusive.

CCCOc1ccc(C(=O)NNC(=S)NC(=O)c2cc(-c3ccccc3)nc3ccccc23)cc1	Glioma ERSR ind inconclusive, D3 antag -55
Cc1nc(C(=O)NCC(=O)c2ccccc2)c(C(F)(F)F)o1	D3 antag -59
CC(C)[C@H](CN1CCC[C@H]1CN1C(N)=NC[C@@H]1Cc1ccccc1)N1C[C@@H](Cc2ccccc2)N(CCc2ccc(Cl)c(Cl)c2)C1=N	none
COC(=O)C1CCCCN1Cc1ccc2c(c1)CN(C(=O)c1ccc(F)cc1)CCO2 (configuration not stated)	none (no result: Nrf2 ARE act, D3 antag, D3 ag)
COc1ccc(-n2nnnc2C(CCSC)N2CCN(C/C=C/c3ccccc3)CC2)cc1 (configuration not stated)	D3 antag -127
N#CC1=C(N)Oc2c(ccc3ccccc23)C1c1cccs1 (configuration not stated)	Nrf2 ARE act 2.8µM
O=C(NCC1Cc2cccc(-c3ncccn3)c2O1)C1CCOC1 (configuration not stated)	none (no result: Nrf2 ARE act, D3 antag, D3 ag)
CN(C)c1ccc(O)c2c1CC1CC3[C@@H](N(C)C)C(=O)C(C(N)=O)=C(O)[C@]3(O)C(=O)C1=C2O (some centres not stated)	none
COC(=O)c1ccc(C)c(NS(=O)(=O)c2ccc(NC(C)=O)cc2)c1	D3 antag -55
N#C/C(=C\c1cccc([N+](=O)[O-])c1)c1ccccn1	Nrf2 ARE act 3.5µM
CC(C)(C)C(=O)NC1=NN(c2c(Cl)cc(Cl)cc2Cl)C(=O)C1	D3 antag -58.6
CN(C)c1ccc(/C=C/c2ccnc3ccc(Cl)cc23)cc1	none (no result: Nrf2 ARE act, D3 antag, D3 ag)
COC(=O)C1=C(C)N(Cc2ccccc2)C(=O)N[C@H]1c1cccs1	D3 antag -55
O=C(CCCN1C(=O)/C(=C\c2cccs2)SC1=S)Nc1ccc(C(=O)O)cc1	none
COc1cc2c(cc1OC)CN(C1CCC(C(C)(C)C)CC1)CC2 (configuration not stated)	D3 antag -88
CCn1c(-c2ccccc2F)nc2cc(NC(C)=O)cc(C(=O)N3CCC[C@H]3C(=O)OC)c21	none (no result: Nrf2 ARE act, D3 antag, D3 ag)
O=C(C(c1ccccc1)c1ccccc1)N1CCCc2ccccc21	D3 antag -61
CCCCNc1c(-c2ccc(SC(C)CC)c(OC)c2)nc2ccc(C)cn12 (configuration not stated)	D3 ag 55
CSc1cccc(CN2CCN(CCc3ccccc3)C(CCO)C2)c1 (configuration not stated)	D3 antag -114
O=C(c1ccco1)N1CCN(c2nc3c(F)cc(F)cc3s2)CC1	none (no result: D3 antag)
CC[C@@H](C)[C@@H]1CN([C@@H](C)CN2CCC[C@H]2CN2C(N)=NC[C@H]2CC(C)C)C(=N)N1CCc1ccc(Cl)c(Cl)c1	none
CCOC(=O)C(=Cc1ccc(OCc2ccc([N+](=O)[O-])cc2)c(OC)c1)C(=O)OCC	Nrf2 ARE act inconclusive
C=CCNC(=S)NNC(=O)c1cccn(Cc2ccc(Cl)cc2)c1=O	D3 antag -66.5
C[C@H](CO)N1C[C@H](C)[C@@H](CN(C)Cc2ccc3c(c2)OCCN3C)OCc2cnnn2CCCC1=O	D3 antag -88
Cc1c(C(=O)NC2CCN(Cc3ccccc3)C2)oc2ccc(Br)cc12 (configuration not stated)	D3 antag -58.7
Cc1ccc(S(=O)(=O)N2CCN(CC(=O)N/N=C\c3ccc(Cl)c([N+](=O)[O-])c3)CC2)cc1	none
COc1ccc(CN2CCCC(C(=O)c3ccc4c(c3)OCO4)C2)c(F)c1 (configuration not stated)	D3 antag -59.3
Cc1ccc(NC(=O)[C@H](NC(=O)[C@@H]2Cc3ccccc3CN2)c2ccccc2)cc1	D3 antag -100
c1ccc(C2=NN(c3ccccc3)CC2)cc1	none
Oc1cc2cc(-c3csc(-c4ccc(F)cc4)n3)cc3c2n1CCC3	none (no result: Nrf2 ARE act, D3 antag, D3 ag)
Cn1cnc(S(=O)(=O)N2CCCC(C(=O)NCc3ccccc3Cl)C2)c1 (configuration not stated)	none (no result: D3 antag)
COc1ccc(-c2cc3c(=O)n(CC(=O)NCCCN4CCC(Cc5ccccc5)CC4)ncn3n2)cc1	D3 antag -101
CC(=O)c1ccc(-c2cc(F)cc3c2OC(CNC(=O)c2ccc[n+]([O-])c2)C3)s1 (configuration not stated)	none (no result: Nrf2 ARE act, D3 antag, D3 ag)
CC(C)Cn1c(N)c(C(=O)COC(=O)c2cc(C(F)(F)F)nc3ccccc23)c(=O)n(C)c1=O	D3 ag 34
CC(C)Cn1c(N)c(C(=O)CSc2nc3ccccc3n2C)c(=O)n(C)c1=O	D3 antag -54
O=C(c1ccc(C(F)(F)F)cc1)C1CCCN(Cc2cccn2-c2ncccn2)C1 (configuration not stated)	none
CC(=O)c1c(C)oc2c(Cl)cc(NS(=O)(=O)c3cc(C)c(C)cc3C)cc12	none (no result: D3 antag)
Cc1cc(C(=O)NCC2CCC3(CCN(Cc4ccc(F)cc4)CC3)O2)n(C)n1 (configuration not stated)	none (no result: Nrf2 ARE act, D3 antag, D3 ag)
Nc1ccc(C23CC4CC(CC(O)(C4)C2)C3)cc1	D3 antag -50.3
O=C(Nc1cc(Cl)ccc1-n1cncn1)c1ccco1	Nrf2 ARE act 10µM
Cc1nn(C)c(C)c1S(=O)(=O)N1CCCC(C(=O)NCCc2ccc(Cl)cc2)C1 (configuration not stated)	none
CN1C(C(=O)Nc2ccccn2)C(=O)c2sc(Cl)cc2S1(=O)=O (configuration not stated)	none (no result: Nrf2 ARE act, D3 antag)
O=[N+]([O-])c1ccc(OCC(O)CNCCNc2nccc(C(F)(F)F)n2)cc1 (configuration not stated)	D3 antag -84
CN1CCN(CCC(=O)Nc2ccc(Br)cc2)CC1	none
Cc1cc(N2CCCC2)nc2ccc(NC(=S)NCCCN3CCC(C)CC3)cc12	D3 antag -66
O=C(CCS(=O)(=O)c1ccc(Cl)cc1)Nc1nc(-c2ccncc2)cs1	Nrf2 ARE act 11µM
CC(=O)Oc1cccc2c1C(=O)c1c(OC(C)=O)cc(C(=O)O)cc1C2=O	D3 antag -122
N#C/C(=C(/O)c1ccco1)c1nc2ccccc2[nH]1	Nrf2 ARE act 6.3µM
Brc1ccccc1OCCCN1CCCC1	D3 antag inconclusive
CC(C)c1nc(SCC(=O)c2c[nH]c3ccccc23)n[nH]1	D3 antag -60.6
Cc1nc(NC(=O)CCl)sc1C(=O)N(C)C	Nrf2 ARE act 13µM
Cc1ccc(C)c(NC(=O)N2CCN3CCCCC3C2)c1 (configuration not stated)	none (no result: D3 antag)
CCc1nnc(NC(=O)CN2CCN(Cc3cccc(F)c3)CC2)s1	none
Cc1cc(=O)n(C(NC(=O)c2ccccc2)C(=O)c2ccccc2)cn1 (configuration not stated)	D3 ag 65
COc1ccc(Cn2c(=O)[nH]c3cc(C(=O)NC4CCN(Cc5ccccc5)CC4)ccc32)cc1	D3 antag -67
N/C(=N\OC(=O)c1ccccc1Br)c1ccc([N+](=O)[O-])cc1	Nrf2 ARE act inconclusive, D3 antag -71
CC(=O)c1ccc(NC(=O)Nc2nnc(N3CCCC(C)C3)s2)cc1 (configuration not stated)	none (no result: D3 antag)
CC(=O)c1ccc(-c2ccc3c4c(ccc3c2)OC(CNC(=O)C(C)N2CCOCC2)C4)s1 (configuration not stated)	none (no result: Nrf2 ARE act, D3 antag, D3 ag)
O=C(Cc1ccccc1)N1CCC(c2nc(-c3ccc(F)cc3)no2)CC1	D3 ag 30.9
Cc1cccc(CNC(=O)c2cnn(-c3ncc(C)c(-c4ccc(F)cc4)n3)c2C)n1	none (no result: Nrf2 ARE act, D3 antag, D3 ag)
COC(=O)c1ccc2c(c1)C(C)(C)C(/C=C/c1ccc(O)cc1)=[N+]2C	Nrf2 ARE act inconclusive, D3 antag inconclusive
COc1cccc(CN2CCCC(C(=O)c3ccc4c(c3)OCO4)C2)c1O (configuration not stated)	D3 antag inconclusive
CCOC(=O)C1CCCCN1C(=O)c1cnn(-c2nccc(-c3cc(C)sc3C)n2)c1C1CC1 (configuration not stated)	none (no result: Nrf2 ARE act, D3 antag, D3 ag)
CN(C)c1ccc(O)c2c1C[C@H]1C[C@H]3[C@H](N(C)C)C(=O)C(C(N)=O)=C(O)[C@@]3(O)C(=O)C1=C2O	D3 ag 73! (no result: Nrf2 ARE act, D3 antag)
O=C(OCn1ncc(Cl)c(Cl)c1=O)c1ccccc1Cl	Nrf2 ARE act inconclusive, D3 antag -70
Cc1ccc(NS(=O)(=O)c2cccc3nsnc23)cc1C	none

High-throughput results from PubChem.
